From the supplement of paper PMC11732987, “Enantioselective OTUD7B fragment discovery through chemoproteomics screening and high-throughput optimisation” (Communications Chemistry, 2025)
Unmarked numbers belong to inactive results.

Target: T1, USP39 (UniProt Q53GS9)
T1 sequence (whole entry): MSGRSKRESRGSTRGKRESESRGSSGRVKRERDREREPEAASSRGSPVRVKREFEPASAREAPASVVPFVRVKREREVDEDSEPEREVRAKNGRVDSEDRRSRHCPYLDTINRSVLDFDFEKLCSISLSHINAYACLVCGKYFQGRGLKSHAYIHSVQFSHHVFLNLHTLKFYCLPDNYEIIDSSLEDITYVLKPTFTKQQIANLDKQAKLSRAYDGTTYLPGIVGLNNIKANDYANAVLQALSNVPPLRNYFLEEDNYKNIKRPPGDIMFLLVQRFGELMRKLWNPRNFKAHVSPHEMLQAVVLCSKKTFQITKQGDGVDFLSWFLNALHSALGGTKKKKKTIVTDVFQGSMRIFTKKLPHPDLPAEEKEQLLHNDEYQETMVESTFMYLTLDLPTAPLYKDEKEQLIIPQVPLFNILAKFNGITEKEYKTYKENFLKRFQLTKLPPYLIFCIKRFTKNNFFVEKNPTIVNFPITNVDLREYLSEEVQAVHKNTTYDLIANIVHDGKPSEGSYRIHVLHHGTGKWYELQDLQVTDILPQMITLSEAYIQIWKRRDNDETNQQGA
Assay: log2 ratio of Biotin-Ahx-Ub-VS probe labelling (fragment/DMSO); higher = less target engagement (more negative = stronger competition), active = hit call of the paper (q ≤ 0.05, log2 ratio ≤ -1)
Conditions: compound concentration: 200 uM; treatment time: 3 h
Summary of the method: (§1)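 Each value is an average log2 ratio of fragment to vehicle, tested by unpaired t-test. The underlying Spectronaut label-free quantities were global-median-normalised, and only proteins with ≥2 unique peptides were included. Triplicate HEK293T lysate samples (495 µg) were exposed to fragment at 200 µM or vehicle for 3 h, then to Biotin-Ahx-Ub-VS at 0.5 µM final for 1 h, before NeutrAvidin enrichment of labelled DUBs, LysC and trypsin digestion, and diaPASEF LC-MS/MS.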

`O=C(CCl)Nc1ccc(F)cc1Cl` and `Cc1cc(Cl)ccc1NC(=O)CCl` are within 0.2 log units of each other in “log2 ratio of Biotin-Ahx-Ub-VS probe labelling” value (from here on “log2 ratio”): 0.253 for the first, 0.072 for the second.

Going from `O=C(CCl)Nc1cccc2ncccc12` to `CC(NC(=O)CCl)c1cccc2ccccc12` (stereo not drawn), the “log2 ratio” value falls from 0.472 to 0.171.

`O=C(CCl)NC(Cn1ccccc1=O)c1ccccc1` (stereo not drawn) and `COCC[C@@H](NC(=O)CCl)c1ccccc1` are within 0.2 log units of each other in “log2 ratio” value: -0.0137 for the first, -0.0498 for the second.

`Cc1n[nH]c(=O)c2c(NC(=O)CCl)oc(C)c12` and `Cc1ccc(-c2nnc(C)[nH]2)c(NC(=O)CCl)c1` are within 0.2 log units of each other in “log2 ratio” value: 0.082 for the first, 0.182 for the second.

`Cc1ccc(C)c(Oc2ccc(CNC(=O)CCl)cn2)c1.Cl` and `N#Cc1ccc(CNC(=O)CCl)cc1` are within 0.2 log units of each other in “log2 ratio” value: 0.00552 for the first, 0.191 for the second.

First: Cc1nc(CN2CCCN(C(=O)CCl)CC2)no1.Cl
Second: Cc1noc(N2CCN(C(=O)CCl)CC2)n1.Cl
The “log2 ratio” value of the first is lower: -0.161 for the first, 0.251 for the second.

`CC(C)n1nccc1NC(=O)CCl` and `CC(NC(=O)CCl)c1ccc2[nH]ncc2c1` (stereo not drawn) are within 0.2 log units of each other in “log2 ratio” value: -0.252 for the first, -0.146 for the second.

`Cl.O=C(CN1CCN(C(=O)CCl)CC1)Nc1ccc(F)cc1` and `O=C(CCl)N1CCC(S(=O)(=O)c2ccc(F)cc2)CC1` are within 0.2 log units of each other in “log2 ratio” value: 0.0696 for the first, 0.031 for the second.

`CC(NC(=O)CCl)c1cnn(C2CC2)c1` (stereo not drawn) and `Cl.Cn1ncc2c1CCCC2NC(=O)CCl` (stereo not drawn) are within 0.2 log units of each other in “log2 ratio” value: -0.0478 for the first, -0.0961 for the second.

`NC(=O)C(Cc1ccccc1)NC(=O)CCl` (stereo not drawn) and `COc1ccccc1C(C)NC(=O)CCl` (stereo not drawn) are within 0.2 log units of each other in “log2 ratio” value: -0.257 for the first, -0.155 for the second.

Compared with `O=C(CCl)NC1CCN(C(=O)C2CCCCC2)CC1`, `O=C(CCl)N1CCC(C(=O)N2CCCCCC2)CC1` is lower in “log2 ratio” value: 0.187 for the first, -0.143 for the second.

`COc1ccc(Cl)cc1NC(=O)CCl` and `CN(C(=O)CCl)c1nc2ccccc2s1` are within 0.2 log units of each other in “log2 ratio” value: 0.264 for the first, 0.31 for the second.

`O=C(CCl)Nc1nnc(CC(F)(F)F)o1` and `O=C(CCl)NCCC1=CCCCC1` are within 0.2 log units of each other in “log2 ratio” value: 0.00671 for the first, 0.131 for the second.

Compared with `O=C(CCl)N(C1=CCCCC1)C1CC1`, `O=C(CCl)N(C1CCCC1)C1CCS(=O)(=O)C1` (stereo not drawn) is higher in “log2 ratio” value: -0.177 for the first, 0.151 for the second.

`Cc1ccc(CN(CCO)C(=O)CCl)cc1` and `O=C(CCl)N(Cc1ccsc1)C1CC1` are within 0.2 log units of each other in “log2 ratio” value: -0.0925 for the first, -0.0741 for the second.

Going from `O=C(CCl)N1CCCCC12CCOCC2` to `O=C(CCl)N1CC2(CCOCC2)C1`, the “log2 ratio” value rises from -0.243 to 0.364.

First: O=C(CCl)N1CCOC2(CCC2)CC1
Second: Cc1nc(CN2CCN(C(=O)CCl)CC2)cs1
The “log2 ratio” value of the first is higher: 0.138 for the first, -0.381 for the second.

Target: T2, USP4 (UniProt Q13107)
T2 sequence (whole entry): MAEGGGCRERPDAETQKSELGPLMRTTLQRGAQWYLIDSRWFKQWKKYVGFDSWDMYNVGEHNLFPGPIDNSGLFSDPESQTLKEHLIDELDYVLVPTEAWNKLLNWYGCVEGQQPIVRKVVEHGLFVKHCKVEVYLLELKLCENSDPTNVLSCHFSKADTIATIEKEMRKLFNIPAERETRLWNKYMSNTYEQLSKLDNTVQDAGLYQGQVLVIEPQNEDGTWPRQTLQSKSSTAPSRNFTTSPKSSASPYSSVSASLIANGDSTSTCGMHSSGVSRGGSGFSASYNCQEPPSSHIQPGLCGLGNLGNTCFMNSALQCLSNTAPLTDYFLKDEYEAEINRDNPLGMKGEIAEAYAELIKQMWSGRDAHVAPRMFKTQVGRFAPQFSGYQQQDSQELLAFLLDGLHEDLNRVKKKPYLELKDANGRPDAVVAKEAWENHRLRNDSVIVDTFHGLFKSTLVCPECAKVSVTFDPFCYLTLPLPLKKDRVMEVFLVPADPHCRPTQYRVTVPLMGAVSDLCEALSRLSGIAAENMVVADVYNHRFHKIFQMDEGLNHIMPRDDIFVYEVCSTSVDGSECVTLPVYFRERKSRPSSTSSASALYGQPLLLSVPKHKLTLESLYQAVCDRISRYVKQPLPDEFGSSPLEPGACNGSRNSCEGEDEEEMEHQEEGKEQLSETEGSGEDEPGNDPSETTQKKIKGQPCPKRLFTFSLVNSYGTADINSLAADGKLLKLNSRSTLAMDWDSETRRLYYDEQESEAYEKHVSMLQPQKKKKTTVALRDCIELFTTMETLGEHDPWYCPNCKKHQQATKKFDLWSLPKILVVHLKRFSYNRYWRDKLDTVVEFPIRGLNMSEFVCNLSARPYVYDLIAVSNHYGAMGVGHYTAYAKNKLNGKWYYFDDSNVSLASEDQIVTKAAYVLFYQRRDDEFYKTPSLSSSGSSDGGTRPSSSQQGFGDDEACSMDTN
Assay: as above
Conditions: compound concentration: 200 uM; treatment time: 3 h
Summary of the method: as §1

`O=C(CCl)Nc1ccc(F)cc1Cl` and `Cc1cc(Cl)ccc1NC(=O)CCl` are within 0.2 log units of each other in “log2 ratio” value: -0.129 for the first, -0.0162 for the second.

`O=C(CCl)Nc1cccc2ncccc12` and `CC(NC(=O)CCl)c1cccc2ccccc12` (stereo not drawn) are within 0.2 log units of each other in “log2 ratio” value: 0.0333 for the first, -0.154 for the second.

`O=C(CCl)NC(Cn1ccccc1=O)c1ccccc1` (stereo not drawn) and `COCC[C@@H](NC(=O)CCl)c1ccccc1` are within 0.2 log units of each other in “log2 ratio” value: -0.127 for the first, 0.0432 for the second.

`Cc1n[nH]c(=O)c2c(NC(=O)CCl)oc(C)c12` and `Cc1ccc(-c2nnc(C)[nH]2)c(NC(=O)CCl)c1` are within 0.2 log units of each other in “log2 ratio” value: 0.0593 for the first, 0.0297 for the second.

Going from `Cc1ccc(C)c(Oc2ccc(CNC(=O)CCl)cn2)c1.Cl` to `N#Cc1ccc(CNC(=O)CCl)cc1`, the “log2 ratio” value rises from -0.39 to -0.0634.

Compared with `Cc1nc(CN2CCCN(C(=O)CCl)CC2)no1.Cl`, `Cc1noc(N2CCN(C(=O)CCl)CC2)n1.Cl` is lower in “log2 ratio” value: 0.31 for the first, 0.0534 for the second.

Compared with `CC(C)n1nccc1NC(=O)CCl`, `CC(NC(=O)CCl)c1ccc2[nH]ncc2c1` (stereo not drawn) is lower in “log2 ratio” value: -0.0708 for the first, -0.324 for the second.

Going from `Cl.O=C(CN1CCN(C(=O)CCl)CC1)Nc1ccc(F)cc1` to `O=C(CCl)N1CCC(S(=O)(=O)c2ccc(F)cc2)CC1`, the “log2 ratio” value falls from 0.142 to -0.218.

First: CC(NC(=O)CCl)c1cnn(C2CC2)c1 (stereo not drawn)
Second: Cl.Cn1ncc2c1CCCC2NC(=O)CCl (stereo not drawn)
The “log2 ratio” value of the first is lower: -0.409 for the first, 0.00214 for the second.

First: NC(=O)C(Cc1ccccc1)NC(=O)CCl (stereo not drawn)
Second: COc1ccccc1C(C)NC(=O)CCl (stereo not drawn)
The “log2 ratio” value of the first is higher: 0.0089 for the first, -0.226 for the second.

`O=C(CCl)NC1CCN(C(=O)C2CCCCC2)CC1` and `O=C(CCl)N1CCC(C(=O)N2CCCCCC2)CC1` are within 0.2 log units of each other in “log2 ratio” value: -0.0463 for the first, 0.128 for the second.

Going from `COc1ccc(Cl)cc1NC(=O)CCl` to `CN(C(=O)CCl)c1nc2ccccc2s1`, the “log2 ratio” value rises from -0.469 to 0.161.

`O=C(CCl)Nc1nnc(CC(F)(F)F)o1` and `O=C(CCl)NCCC1=CCCCC1` are within 0.2 log units of each other in “log2 ratio” value: -0.0637 for the first, 0.0999 for the second.

`O=C(CCl)N(C1=CCCCC1)C1CC1` and `O=C(CCl)N(C1CCCC1)C1CCS(=O)(=O)C1` (stereo not drawn) are within 0.2 log units of each other in “log2 ratio” value: 0.0249 for the first, 0.0894 for the second.

`Cc1ccc(CN(CCO)C(=O)CCl)cc1` and `O=C(CCl)N(Cc1ccsc1)C1CC1` are within 0.2 log units of each other in “log2 ratio” value: -0.21 for the first, -0.116 for the second.

Compared with `O=C(CCl)N1CCCCC12CCOCC2`, `O=C(CCl)N1CC2(CCOCC2)C1` is higher in “log2 ratio” value: -0.266 for the first, -0.0394 for the second.

`O=C(CCl)N1CCOC2(CCC2)CC1` and `Cc1nc(CN2CCN(C(=O)CCl)CC2)cs1` are within 0.2 log units of each other in “log2 ratio” value: -0.409 for the first, -0.261 for the second.
